# About 14,000 (4.5%) of roughly 310,000 compounds showed an effect of 50% or more. The effect is printed as a negative number. Many of the other results were omitted from the sample, so strong results are more common in it than they were.
# Target: human ether-à-go-go-related gene (hERG) potassium channel (human, UniProt Q12809)
# Experiment: primary screen, population patch clamp on CHO cells stably expressing hERG; higher = less effect of the substance
# 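Further: peak tail current of the secondary pulse compared with the same well before compound.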
# human ether-à-go-go-related gene (hERG) potassium channel, sequence (Q12809 whole entry, looked up): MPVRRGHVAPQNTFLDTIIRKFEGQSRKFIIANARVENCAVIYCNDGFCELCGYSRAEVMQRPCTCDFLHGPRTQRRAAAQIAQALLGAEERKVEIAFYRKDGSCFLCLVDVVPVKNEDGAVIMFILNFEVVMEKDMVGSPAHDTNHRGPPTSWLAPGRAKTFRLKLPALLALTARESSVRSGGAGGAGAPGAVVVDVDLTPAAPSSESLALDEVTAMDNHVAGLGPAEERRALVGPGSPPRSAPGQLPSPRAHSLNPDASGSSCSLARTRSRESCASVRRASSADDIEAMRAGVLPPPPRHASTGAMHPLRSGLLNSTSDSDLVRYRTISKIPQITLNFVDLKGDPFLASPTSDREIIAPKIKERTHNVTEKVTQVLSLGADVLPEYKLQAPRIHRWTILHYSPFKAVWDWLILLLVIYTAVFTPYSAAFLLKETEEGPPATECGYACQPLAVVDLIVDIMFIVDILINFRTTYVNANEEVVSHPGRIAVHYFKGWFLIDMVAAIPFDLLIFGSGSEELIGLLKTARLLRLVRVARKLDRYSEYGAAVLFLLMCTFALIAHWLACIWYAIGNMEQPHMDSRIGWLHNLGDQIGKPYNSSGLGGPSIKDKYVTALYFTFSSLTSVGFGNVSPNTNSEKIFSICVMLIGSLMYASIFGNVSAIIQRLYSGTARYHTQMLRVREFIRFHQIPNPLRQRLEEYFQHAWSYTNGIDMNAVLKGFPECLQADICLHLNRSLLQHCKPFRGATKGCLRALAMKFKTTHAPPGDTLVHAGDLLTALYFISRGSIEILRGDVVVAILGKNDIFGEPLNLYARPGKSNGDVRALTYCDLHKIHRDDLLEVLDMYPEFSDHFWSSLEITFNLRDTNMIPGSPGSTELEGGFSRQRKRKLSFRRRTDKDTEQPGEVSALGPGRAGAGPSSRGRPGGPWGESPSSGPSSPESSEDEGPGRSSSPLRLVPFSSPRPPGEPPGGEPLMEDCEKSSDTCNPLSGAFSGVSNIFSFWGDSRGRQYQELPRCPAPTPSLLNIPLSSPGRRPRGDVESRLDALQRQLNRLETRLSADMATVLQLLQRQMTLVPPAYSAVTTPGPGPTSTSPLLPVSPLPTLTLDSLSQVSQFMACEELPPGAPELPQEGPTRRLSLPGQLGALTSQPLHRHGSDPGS
row,SMILES,"hERG current change (%, negative = inhibition) at 10uM [%]"
1,O=C(COc1ccccc1)Nc1cccc(-c2nc3cc4ccccc4cc3[nH]2)c1,-9.82
2,CCOC(=O)c1c(C)[nH]c(C(=O)Nc2ccc(C)c(Cl)c2)c1C,10.8
3,COc1cc(S(=O)(=O)N(CCc2ccccc2)Cc2cccs2)ccc1-n1cnnn1,-3.57
4,Cc1ccc(C(=O)N/C(=C/C=C/c2ccccc2)C(=O)NCc2ccco2)cc1,-28.9
5,CCCCn1c(O)c(C(CC)=NCCN2CCCCC2)c(=O)[nH]c1=O,-53.6
6,COC(=O)c1ccc(C2c3c(oc4ccc(Cl)cc4c3=O)C(=O)N2CCN2CCOCC2)cc1 (centres unmarked),-35.2
7,CCC(C)(C)C1CCc2[nH]nc(C(=O)NC(C)C)c2C1 (centres unmarked),12.7
8,CCc1cccc(NC(=O)C2CCCN2S(=O)(=O)c2cccc3cccnc23)c1 (centres unmarked),-10.4
9,COC(=O)CN1C(=O)[C@H]2[C@@H](c3ccc(C)o3)N3C(=O)CN(Cc4ccccn4)C(=O)[C@@]3(Cc3ccccc3)[C@H]2C1=O,21.5
10,COc1ccc(-c2csc(N(CCCN(C)C)C(=O)c3cccs3)n2)cc1.Cl,-73.9
11,COc1ccc(-c2cc(C)nc(SCC(=O)c3cccc([N+](=O)[O-])c3)n2)cc1,0.439
12,COCCCNC(=O)CCc1nc2cccnc2n1Cc1ccc(OC)cc1,10.8
13,O=C(Nc1ccnn1C1CCN(Cc2ccc(C#CCCO)cc2)CC1)c1cccc(F)c1,-77.3
14,COc1ccc(-c2nc(Cn3c(SCc4ccc(F)cc4)nc4ccncc43)c(C)o2)cc1OC,-55.6
15,CCOC(=O)C1CCN(Cc2ccc(OC)c(OCc3ccccc3)c2)CC1,-38.3
16,Cc1ccc(NC(=O)c2cc3ccccc3o2)cc1Cl,19.7
17,Clc1ccc(N2CCN(c3ncnc4c3oc3ccccc34)CC2)cc1,4.58
18,Cc1cccc(C)c1OCC(=O)N/N=C/c1cc2c(cc1[N+](=O)[O-])OCO2,-4.6
19,CC(=O)N1c2ccc(S(=O)(=O)NCC3CCC(C(=O)N4CCCCC4)CC3)cc2CC1C (centres unmarked),12.2
20,CCCS(=O)(=O)N1CCN(Cc2ccncc2)CC1.O=C(O)C(=O)O,10.8
21,CCC(=O)c1ccc2c(c1)N(CCCN(C)C)c1ccccc1S2.Cl,-63.5
22,CCN(CC)CC(=O)N1CCCC(C(=O)c2ccccc2OC)C1 (centres unmarked),-10.3
23,COc1ccc(-c2cc(N3C(=O)Nc4ccccc4N3O)n[nH]2)cc1OC,3.84

row,SMILES,"hERG current change (%, negative = inhibition) at 10uM [%]"
1,Cn1c2ccccc2c2cnn(CC(=O)NCCCN3CCN(c4ccccc4F)CC3)c(=O)c21,-76.3
2,CCOC(=O)c1sc2nc(CC(=O)OC)nc(NCc3ccc(Cl)cc3)c2c1C,-7.35
3,N#C/C(=N\Nc1cccc(C(F)(F)F)c1)C(=O)c1ccsc1,11.3
4,Cc1ccc(C#N)c(SCc2ccccc2[N+](=O)[O-])n1,2.72
5,COc1ccc(NC(=O)C2CCCN2S(=O)(=O)c2ccc3c(c2)CCC(=O)N3)c(OC)c1 (centres unmarked),-16.8
6,CN(C)CC/C=C1\c2ccccc2Sc2cc(F)c(Cl)cc21.Cl,7.2
7,COc1ccccc1C(=O)Nc1ccnn1C1CCN(Cc2ccccc2OCCO)CC1,-78.7
8,CC1=C(C(=O)Nc2ccc(C(=O)NCCCN3CCCCC3)cc2)SCCO1,-24.8
9,C#CCOCCOCCOCCNc1nc(N2CCN(C(=O)[C@H]([C@@H](C)CC)n3cc(CCCC[NH3+])nn3)CC2)nc(N2CCN(C(=O)[C@H](CCCC[NH3+])n3cc(CC(C)O)nn3)CC2)n1.[Cl-] (some centres unmarked),14.3
10,Cc1ccc(S(=O)(=O)Nc2cc(C(=O)N3CCOCC3)ccc2N2CCCCC2)cc1,-20.5
11,CCOc1ccccc1C(=O)NC(C(=O)NCc1ccc(F)cc1)C(C)C (centres unmarked),-14.7
12,CCc1c(C)nc2ncnn2c1N1CCC(C(=O)NCc2cccs2)CC1,-44.4
13,CCn1cc(C(=O)NCCCN2CCCC(C)C2)c(=O)c2cc(S(=O)(=O)N3CCOCC3)ccc21 (centres unmarked),14.6
14,COc1ccc(Cl)cc1NC(=S)Nc1cccc(C)c1,10.3
15,O=S1(=O)CCN(Cc2ccc(Cl)c(Cl)c2)CC1,6.46
16,Cc1ccc(C(c2nnnn2Cc2ccccc2)N2CC=C(c3ccc(F)cc3)CC2)cc1 (centres unmarked),11.5
17,O=S(=O)(O)c1nc2ccccc2n1Cc1ccccc1,-10.5
18,Nc1c(Cl)cc(C(=O)c2c3ccc(C(F)(F)F)cc3[n+]([O-])n2CCC[NH3+])cc1Cl.[Cl-],-57.6
19,CCCOc1ccc(C(=O)C(CN2CCCC2)c2ccccc2)cc1.Cl (centres unmarked),-65.8
20,COc1cc(C(=O)N(C)CCOc2ccccc2)ccc1OCC(=O)Nc1cccc(C(F)(F)F)c1,-14.2
21,COc1cc(C(=O)NCC(c2ccco2)N2CCCC2)ccc1OCc1c(C)noc1C (centres unmarked),-21.1
22,O=C(NCc1cccs1)c1cccn2c(=O)c3sccc3nc12,-7.79
23,O=C(CN1C(=O)NC(Cc2c[nH]c3ccccc23)C1=O)Nc1ccccc1Br (centres unmarked),-15.4

row,SMILES,"hERG current change (%, negative = inhibition) at 10uM [%]"
1,COc1ccc(S(=O)(=O)N2CCCC(C(=O)N3CCCC3)C2)cc1OC (centres unmarked),4.14
2,O=C(CN1CCN(c2ccccc2F)CC1)c1ccc(O)cc1O,14.2
3,Clc1ccccc1Nc1nnc(-c2ccncc2)s1,-6.07
4,Cc1ccc(/C=N/NC(=O)c2nnn(-c3nonc3N)c2C(C)C)o1,-4.22
5,Cc1nn(Cc2ccccc2)c(Cl)c1C(=O)OCC(=O)NC(=O)NC12CC3CC(CC(C3)C1)C2,11.5
6,COc1ccc(NC(=O)CN2CCN(c3ccccc3C)CC2)cc1,-41.2
7,Cc1ccc(OCC(=O)N2CCN(CC3CC4C=CC3C4)CC2)cc1.O=C(O)C(=O)O (centres unmarked),-24.3
8,COc1ccccc1/C=C(/NC(=O)c1ccccc1)C(=O)NCCCn1ccnc1,2.6
9,Cc1cc(C(=O)OCC(=O)c2ccc3c(c2)NC(=O)CO3)c2ccccc2n1,18.8
10,COc1ccc(C(=O)Nc2nc3ccccc3s2)cc1OC,-65.8
11,CCOC(=O)N1CCC(N(CCN(C)C)C(=S)Nc2cccc(C)c2)CC1,4.81
12,O=C(NNC(=S)NCc1ccc(Cl)cc1)c1ccc2c(c1)OCO2,6.73
13,CCN(CC(=O)Nc1c(F)cccc1F)C(=O)c1ccc(C2SCCS2)cc1,0.0972
14,O=C(Cn1c[n+](CC(=O)c2ccc([N+](=O)[O-])cc2)cn1)c1ccc([N+](=O)[O-])cc1.[Br-],21.3
15,O=[N+]([O-])c1ccc(NCCCNS(=O)(=O)c2ccccc2)c(Cl)c1,-14.3
16,Cc1ccc(OCCn2c(NC(=O)c3ccco3)nc3ccccc32)cc1,-5.24
17,Cc1cc(C)cc(NC(=S)NCCN(C2CCCCC2)C2CCCC2)c1,-69.6
18,COc1ccccc1CCNS(=O)(=O)c1cn(C)nc1C,1.14
19,Cc1cc(C)c2nc(N3CCC(C(=O)N4CCN(c5ncccn5)CC4)CC3)sc2c1,-0.141
20,O=C(NCCc1nc2ccccc2[nH]1)/C(=C/c1ccc2c(c1)OCO2)NC(=O)c1ccccc1,-71.1
21,CC1CCCN(CCCNC(=O)CN2C(=O)COc3ccccc32)C1 (centres unmarked),-4.59
22,CN(C)CCn1c(NCc2ccc3c(c2)OCO3)nc2ccccc21.Cl,-59.5
23,COc1ccc(N(CC(=O)N/N=C/c2cccnc2)S(=O)(=O)c2ccc(C)cc2)cc1OC,-14.2

row,SMILES,"hERG current change (%, negative = inhibition) at 10uM [%]"
1,COc1ccc(Nc2nc(C)cc(C)n2)cc1Cl.Cl,0.588
2,O=C(NC1CCCCCC1)C1CC(=O)N(Cc2ccccc2)C1 (centres unmarked),5.17
3,CCOC(=O)c1ccc(Nc2cc(C)nc3nc(C)nn23)cc1,-53
4,CN(CCCNC(=O)COc1cc(=O)n(C)c2ccccc12)Cc1ccccc1,-18.1
5,Cl.NCCC(=O)N1c2ccccc2Sc2ccc(Cl)cc21,-10.8
6,CCOC(=O)CSc1ncnc2c1sc1nc(N3CCOCC3)c3c(c12)CCCC3,12.7
7,CCN(CC)S(=O)(=O)c1ccc(Oc2ccc(S(=O)(=O)N(CC)CC)cc2)cc1,-22.7
8,COc1ccccc1CNc1nc2ccccc2n1CCN1CCCCC1,-61.5
9,C=CCc1ccccc1OCC(O)CN1CCN(c2ccc(C)cc2)CC1 (centres unmarked),-44.7
10,CC(C)CCn1c(=O)c2c(nc3n2CCCN3Cc2ccccc2)n(C)c1=O,-37.7
11,O=C(CSc1ccc2nnc(-c3ccccn3)n2n1)Nc1ccccc1F,-14.7
12,CCOC(=O)C1(CCOc2ccccc2)CCN(Cc2ccccc2O)CC1,-30.8
13,COCC(=O)N1CCCC(N(C)CCc2ccc(OC)c(OC)c2)C1 (centres unmarked),8.28
14,CCOC(=O)C1CCN(C2=NC(=O)/C(=C/c3ccc(Cl)cc3)S2)CC1,-64.8
15,CCOC(=O)C1(Cc2cccc(F)c2)CCN(C(=O)C2CCCO2)CC1 (centres unmarked),10.2
16,CC1CCC(C(C)C)C(OC(=O)C[n+]2cc(-c3ccc(Cl)cc3)n3c2CCCCC3)C1.[Cl-] (centres unmarked),-79.4
17,Cc1ccc(N2CC(C(=O)N3CCC(C(=O)NC(C)(C)C)CC3)CC2=O)cc1 (centres unmarked),20.2
18,Cc1nc2ccccc2c(=O)n1-c1ccc(Cl)cc1[N+](=O)[O-],10.1
19,O=C(c1ccc(-n2cncn2)c([N+](=O)[O-])c1)N1CCN(S(=O)(=O)c2ccc(Cl)cc2)CC1,-61.4
20,COc1ccc(NC(=O)Nc2nc3c(s2)CCCC3)cc1,-26.8

# Source: publication PMC4336329 (PLoS ONE, 2015)
